This is a sample that favours compounds with a hit; in the whole collection about 7.8% have one here.
NOMO-1 viab: NOMO-1 AML cell viability reduction, primary screen, STK33 inhibitor project, CellTiter-Glo luminescence; NOMO-1 AML viability, 72 h; inhibition, % (test concentration not listed); actives 7.5% (n = 37,000); in the data active = inhibition above about 80%
MITF inhib: inhibitors of MITF, primary screen, MITF inhibitor project, cell-based, luminescence. TRPM1 promoter luciferase, 24 h. inhibition, % (no concentration beside the values). actives 0.28% (n = 37,000); in the data active = inhibition above about 85%;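 also: human melanocyte line stably carrying TRPM1 promoter luciferase reporter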
Hedgehog inh: Hedgehog pathway signaling inhibitors, primary screen, luminescence, Shh-LIGHT2 cells, Gli-luciferase; Shh-LIGHT2 Gli-luciferase reporter, 30 h; inhibition, % (concentration not given with the values); actives 2.1% (n = 22,000); AID 2313, 2010;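 active = mean inhibition across valid replicates above about 65%, limit read from the data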;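 also: pathway switched on by Shh-conditioned medium diluted 1 in 25 in low serum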
* marks the source's active call; other numbers are inactive results; . = not tested or not shown.

SMILES | NOMO-1 viab | MITF inhib | Hedgehog inh
Cc1ccc(NC(=O)CN(c2ccc(Cl)c(C(F)(F)F)c2)S(C)(=O)=O)cc1Cl | 55 | 1 | .
O=C(CN1CCN(S(=O)(=O)c2ccc3ccccc3c2)CC1)Nc1cc(Cl)ccc1Cl | 7 | -13 | .
C[C@@H]1CN([C@H](C)CO)C(=O)Cc2cc(N(C)C)ccc2O[C@@H]1CN(C)Cc1ccc(Oc2ccccc2)cc1 | 118* | 10 | -13
O=C1Nc2ccccc2/C1=C\c1c(Cl)[nH]c2ccccc12 | 97* | 40 | 30
c1ccc(-c2nnc(SCc3nc4ccccc4s3)n2-c2ccccc2)cc1 | 38 | 29 | .
C[C@H]1CN([C@@H](C)CO)C(=O)Cc2cc(NC(=O)Nc3ccc4c(c3)OCO4)ccc2O[C@H]1CN(C)Cc1ccc(C(F)(F)F)cc1 | 78 | 42 | -6
Cc1nc(SCC(=O)Nc2cccc(Cl)c2Cl)nc2c1CCCC2 | -6 | 1 | .
Nc1cc(=O)[nH]c(SCC(=O)NCc2ccco2)n1 | -14 | -1 | .
C[C@H]1CN([C@@H](C)CO)C(=O)Cc2cc(NC(=O)Nc3ccc4c(c3)OCO4)ccc2O[C@H]1CN(C)CC1CCCCC1 | 31 | -23 | -10
C[C@H](CO)N1C[C@H](C)[C@H](CN(C)Cc2ccc(Oc3ccccc3)cc2)Oc2c(NC(=O)Nc3cccc4ccccc34)cccc2C1=O | 122* | 15 | 7
CC(C)(C)C1CCc2c(sc(NC(=O)CN3CCOCC3)c2C#N)C1 (stereo unspecified) | 2 | -27 | .
O=C(NCc1ccccn1)C(=O)Nc1ccccc1F | -5 | -48 | .
N#Cc1c(NC(=O)CSc2ncccn2)sc2c1CCCC2 | 27 | 23 | .
CCOC(=O)c1c(NC(=O)CSc2ccccn2)sc(C)c1C | 3 | -6 | .
C[C@H](CO)N1C[C@H](C)[C@H](CN(C)Cc2ccc(Oc3ccccc3)cc2)Oc2c(NC(=O)Nc3ccc(C(F)(F)F)cc3)cccc2C1=O | 117* | 10 | 15
C[C@H]1CN([C@@H](C)CO)C(=O)c2cc(NC(=O)Nc3ccc(C(F)(F)F)cc3)ccc2O[C@H]1CN(C)Cc1ccc(-c2ccccc2)cc1 | 117* | 10 | 11
Cn1c(SCC(=O)Nc2sc3c(c2C#N)CCCC3)nnc1-c1ccc(Br)cc1 | 38 | 14 | .
Cc1c(O)cc(O)c2c1OC(c1ccccc1)CC2=O (stereo unspecified) | 2 | -3 | -8
C[C@@H]1CCCCO[C@H](CN(C)Cc2ccc3c(c2)OCO3)[C@@H](C)CN([C@H](C)CO)C(=O)c2cc(NC(=O)Nc3ccc(C(F)(F)F)cc3)ccc2O1 | 84* | -18 | 27
C[C@H]1CN([C@@H](C)CO)C(=O)Cc2cc(NC(=O)CCCCCC(=O)Nc3ccccc3N)ccc2O[C@@H]1CN(C)C | 24 | 4 | .
COc1ccc(OC)c(S(=O)(=O)N2CCC(C(=O)Nc3cc(Cl)ccc3Oc3ccccc3)CC2)c1 | 42 | -3 | .
C=C1[C@H](O)C[C@H]2[C@@H](/C=C(\C)C(=O)[C@@]3(O)C[C@H](C)[C@H](O)[C@@H]3[C@H]1O)C2(C)C | 9 | 5 | 12
CCOc1ccc(C(=O)c2oc3ccccc3c2NC(=O)c2cc(OC)c(OC)c(OC)c2)cc1 | 27 | -16 | .
C[C@@H]1CN([C@@H](C)CO)C(=O)Cc2cc(NS(=O)(=O)c3ccc(Cl)cc3)ccc2O[C@@H]1CN(C)Cc1ccc(-c2ccccc2)cc1 | 22 | 8 | 8
Cc1cc(Cn2ccc(C(F)(F)F)n2)c(C)c(-c2c(C#N)c(N)nc3c2CCCC3)c1 | 30 | 34 | .
SMILES | NOMO-1 viab | MITF inhib | Hedgehog inh
C[C@H](CO)N1C[C@H](C)[C@H](CN(C)Cc2ccc(Oc3ccccc3)cc2)Oc2ccc(NS(=O)(=O)c3ccc(Cl)cc3)cc2CC1=O | 116* | 7 | -44
Cc1ccnc(NC(c2cc(C)ccc2C)c2ccc3ccc(C)nc3c2O)c1 (stereo unspecified) | 41 | 11 | .
CCN(CC(=O)Nc1ccc(C(N)=O)cc1)S(=O)(=O)c1ccc(Br)cc1 | 5 | -13 | .
Cc1cc(C(=O)N(c2ccccc2)C(C)C2CC2)c(Cl)cc1Cl (stereo unspecified) | 134* | 30 | 10
Cc1ccc(NC(=O)COc2ccc3c(=O)c(-c4ccccc4Cl)coc3c2)cc1 | 26 | -4 | .
CCOC(=O)COc1ccc2c(=O)c(-c3ccccc3OC)c(C(F)(F)F)oc2c1 | 93* | 0 | .
C[C@@H]1CN([C@@H](C)CO)C(=O)c2cc(NC(=O)Nc3ccccc3)ccc2O[C@@H]1CN(C)Cc1ccc(Oc2ccccc2)cc1 | 117* | 12 | .

Screening results deposited in PubChem BioAssay by Broad Institute.
